Test results reported in the GenesisPotency data set.
About 3,000 (1%) of roughly 290,000 compounds were called active. Rule as the data show it: active = inhibition mostly above about 36% (no sharp cut-off); inactive = mostly below about 34%. The entries come from a sample that favours actives as a whole.

These compounds were tested against T1, Nucleotide-binding oligomerization domain-containing protein 1, Homo sapiens (UniProt Q9Y239) (assay: inhibition of NOD1-driven NF-kB reporter – cell-based, luminescence, uHTS, primary screen (AID 1578)).
T1 sequence (whole entry): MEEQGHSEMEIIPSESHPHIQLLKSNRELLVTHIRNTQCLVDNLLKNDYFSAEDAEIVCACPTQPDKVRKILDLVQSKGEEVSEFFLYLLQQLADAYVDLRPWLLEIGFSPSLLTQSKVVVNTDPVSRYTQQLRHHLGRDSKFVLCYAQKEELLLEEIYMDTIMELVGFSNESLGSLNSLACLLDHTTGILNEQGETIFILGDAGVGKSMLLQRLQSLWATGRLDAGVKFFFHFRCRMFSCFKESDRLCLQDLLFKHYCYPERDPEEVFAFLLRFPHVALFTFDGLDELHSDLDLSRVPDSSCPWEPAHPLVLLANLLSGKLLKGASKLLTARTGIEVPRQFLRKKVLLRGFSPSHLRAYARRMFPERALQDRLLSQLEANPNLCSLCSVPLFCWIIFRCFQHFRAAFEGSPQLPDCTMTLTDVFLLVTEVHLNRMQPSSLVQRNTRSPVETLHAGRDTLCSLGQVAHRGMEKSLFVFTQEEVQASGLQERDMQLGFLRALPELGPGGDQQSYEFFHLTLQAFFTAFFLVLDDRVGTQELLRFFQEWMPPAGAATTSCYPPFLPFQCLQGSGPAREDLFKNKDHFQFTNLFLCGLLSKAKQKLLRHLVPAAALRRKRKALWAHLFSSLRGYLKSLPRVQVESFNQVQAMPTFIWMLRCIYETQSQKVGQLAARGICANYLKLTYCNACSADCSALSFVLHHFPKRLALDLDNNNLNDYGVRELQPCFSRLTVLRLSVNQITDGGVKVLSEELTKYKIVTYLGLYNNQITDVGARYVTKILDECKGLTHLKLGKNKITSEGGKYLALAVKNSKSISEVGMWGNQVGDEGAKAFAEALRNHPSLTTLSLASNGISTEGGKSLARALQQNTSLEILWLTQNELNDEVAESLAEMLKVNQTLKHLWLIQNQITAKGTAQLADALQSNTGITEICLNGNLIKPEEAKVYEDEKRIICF

SMILES	outcome
Cc1ccc2nc(-c3ccc4c(c3)OCCO4)cn2c1	active
COc1ccccc1-c1cc(C(F)(F)F)nc(S(=O)(=O)CCCC(=O)N2CCCCC2C)n1 (configuration not stated)	active
Cc1ccc(C(=O)NC(=S)N(C)C2CCCCC2)cc1Br	active
O=C(Nc1nc(-c2ccccn2)cs1)Nc1ccc(F)cc1F	active
Cc1ccc(-n2[nH]c(C)c(/C=N/Nc3ccc([N+](=O)[O-])cc3[N+](=O)[O-])c2=O)cc1C	active
O=C(CSc1n[nH]c(-c2ccccn2)n1)Nc1cccc(Cl)c1	active
Cc1cc(Cl)c(S(=O)(=O)N2CCN(c3ccc(F)cc3)CC2)cc1OCC(=O)NC1CCCCC1	active
Cn1ncc2c(N3CCN(c4ccc(Cl)c(Cl)c4)CC3)ncnc21	active
COc1cc(Nc2nc3ccccc3nc2NS(=O)(=O)c2ccc([N+](=O)[O-])cc2)cc(OC)c1OC	active
COc1cc(/C=C/C(=O)c2ccc(NS(=O)(=O)c3ccc(C)cc3)cc2)cc(OC)c1O	active
O=C(NCc1ccco1)c1nc2c(nnn2Cc2ccccc2Cl)c(=O)[nH]1	active
CCOC(=O)c1sc(NC(=O)c2cc(-c3ccccc3C)nc3ccccc23)c(C#N)c1C	active
Cc1ccccc1Nc1nc(N)nc(CCl)n1	active
NC(=O)c1sc2nc3c(c(-c4ccccc4)c2c1N)CCC3	active
O=C(N/N=C/c1ccc([N+](=O)[O-])s1)c1ccccc1Br	active
Br.CCCCCCCCn1c2c(c(=N)c3c1CCC3)CCCC2	active
COc1ccc(CNc2ncnc3ccccc23)cc1	active
CC(Nc1ncnc2ccccc12)c1ccccc1 (configuration not stated)	active
COC(=O)c1ccc2c(c1)C(C)(C)C(/C=C/c1ccc(O)cc1)=[N+]2C.[I-]	active
Nc1nccc(-c2ccc(-n3cnc4ccccc43)cc2)n1	active
COc1cccc(N(C(=O)CCl)C(C(=O)NCCc2ccccc2)c2cccs2)c1 (configuration not stated)	active
O=C(OCn1ncc(Br)c(Br)c1=O)c1ccccc1Cl	active

SMILES	outcome
Cc1ccc(OCCN2CCN(c3ncnc4sc(C)c(C)c34)CC2)cc1	active
Cc1nc(N2CCC(C(N)=O)CC2)c2c(-c3cccs3)csc2n1	active
COc1ccc2cc3c(N)nn(C(=O)c4cccc(F)c4)c3nc2c1	active
O=C(Nc1nnc(-c2ccc(F)cc2)o1)c1cccc([N+](=O)[O-])c1	active
O=[N+]([O-])c1cc(Cl)c(O)c2ncccc12	active
O=C(C1CCC(CNS(=O)(=O)c2cccs2)CC1)N1CCN(c2ccc(Cl)cc2)CC1 (configuration not stated)	active
Cc1ccc(Cc2cnc(N3C(=N)SC(C)C3=O)s2)cc1 (configuration not stated)	active
Cc1ccc(Cc2c(C)c(C#N)c3[nH]c4ccccc4n3c2=O)cc1	active
COc1cccc(Nc2nc(NCCO)c3ccccc3n2)c1.Cl	active
Cc1ccccc1NC(=O)/C=C/c1ccc([N+](=O)[O-])s1	active
O=C(NCc1ccccc1)C1=C[C@@H](c2csc3ccccc23)C[C@@H](OCCCCO)O1	active
Oc1c(Cl)cc(Cl)c2cccnc12	active
Cc1cc(Br)ccc1SCC(=O)OC/C(O)=C(\C#N)c1nc2ccccc2[nH]1	active
CC(/C=C1\SC(=O)N(CCCC(=O)O)C1=O)=C\c1ccccc1	active
O=C(Nc1nc(-c2cccs2)cs1)c1ccc(S(=O)(=O)N2CCCC2)cc1	active
O=C(Oc1c(Cl)cc(Cl)c2cccnc12)c1ccco1	active
Cc1oc2c(F)c(F)c(F)c(F)c2c1S(=O)(=O)Nc1cccc(C(F)(F)F)c1	active
CCc1nnc(NC(=O)c2ccc(Cl)c(S(=O)(=O)N3CCc4ccccc43)c2)s1	active
Cn1c(-c2ccccc2)c(C(=O)CCl)c2ccccc21	active
Cc1ccc(-n2c(-c3ccc(Br)cc3)c[n+]3c2CCc2ccc4cccnc4c2-3)cc1.[Br-]	active
CC(C)NC(=O)c1sc(=S)n2c1[nH]c(=O)c1ccc(C(=O)NCCc3ccc(Cl)cc3)cc12	active
c1ccc2c(c1)ncn2-c1ccc(-c2ccnc(-c3ccncc3)n2)cc1	active

SMILES	outcome
CCOC(=O)/C=C/C(=O)Nc1cccc([N+](=O)[O-])c1	active
O=C(NCCc1ccccc1F)c1ccc2c(c1)OCCO2	active
CC1CCC/C=C/C(=O)c2c(O)cc(O)cc2CC(=O)O1 (configuration not stated)	active
O=S(=O)(Nc1cccc2ncccc12)c1cccs1	active
O=C(N/N=C/c1ccc([N+](=O)[O-])s1)c1ccncc1	active
O=C(CCl)N(c1ccccc1)c1ccccc1	active
COc1ccc(-c2cn[nH]c2-c2ccc(OC)cc2)cc1	active
C=CCn1c(Oc2ccc(C(=O)OC)cc2)nc2c1c(=O)n(C)c(=O)n2C	active
COc1ccc(CCNc2cc(N3CCN(C(=O)c4ccccc4F)CC3)ccc2[N+](=O)[O-])cc1OC	active
O=C(Nc1ccccc1C(=O)O)c1cc(S(=O)(=O)Nc2ccccc2)ccc1Cl	active
CN(C)c1ccnc2sc(C(N)=O)c(N)c12	active
N=C1SCC(=O)N1c1ncc(Cc2ccccc2Cl)s1	active
Cc1ccc(NC(=O)c2ccccc2NS(=O)(=O)c2ccc(Cl)s2)cc1	active
COc1ccc(-c2cc3nc(C)n(N)c(=O)c3s2)cc1	active
CC1CCCCN1S(=O)(=O)c1ccc(C(=O)Nc2nnc(-c3ccccc3Cl)o2)cc1 (configuration not stated)	active
CCCC1/C(=N/O)CC(c2ccccc2)NC1c1ccccc1 (configuration not stated)	active
Cc1nn(-c2ccccc2)c(Cl)c1CN(C(=O)CCl)c1ccc(Cl)cc1	active
Cc1cc(C(=O)CSc2nc3ccccc3c(=O)n2C)c(C)n1Cc1ccc2c(c1)OCO2	active
COc1cc(/C=C/c2ccc3cccc(O)c3n2)ccc1O	active
COCCn1c(C)cc(C(=O)COC(=O)c2cccc(O)c2)c1C	active
O=S1(=O)C=C(Sc2nc3cc(Cl)ccc3o2)c2ccccc21	active
CSc1nnc(NC(=O)c2nc(S(=O)(=O)Cc3ccc(C)cc3)ncc2Cl)s1	active

SMILES	outcome
COc1ccc(Cc2[nH]n3c(=O)c(Cl)c(C)nc3c2-c2ccccc2)cc1	active
O=C(NC1CCCCC1)C(c1cccnc1)N(C(=O)CCl)c1cccc(Cl)c1 (configuration not stated)	active
O=C(Nc1ccccc1Cl)/C(Cl)=C(\Cl)S(=O)c1ccccc1 (configuration not stated)	active
CC(Oc1ccc(Br)cc1)C(=O)Nc1nc(-c2ccccn2)cs1 (configuration not stated)	active
CCCN(CCC)S(=O)(=O)c1ccc(C(=O)Nc2nnc(-c3cc(OC)cc(OC)c3)o2)cc1	active
CCc1ccc(NC(=O)C2CCN(S(=O)(=O)c3ccc4c(c3)CC(C)N4C(C)=O)CC2)cc1 (configuration not stated)	active
O=C(c1cc(COc2cccc3cnccc23)on1)N1CCC(c2ccccc2Cl)C1 (configuration not stated)	active
O=C(OCn1ncc(Cl)c(Cl)c1=O)c1ccccc1Cl	active
COc1cccc(C(=O)Oc2c(Br)cc(Br)cc2/C=N/NC(=O)c2cc(C)[nH]n2)c1	active
O=C(NC(=C(Cl)Cl)S(=O)(=O)c1ccc(Cl)cc1)c1ccccc1	active
NS(=O)(=O)c1ccc(Sc2nc3ccccc3s2)c([N+](=O)[O-])c1	active
Cc1ccnc(NC(=O)Cc2ccc(-c3ccccc3)cc2)c1	active
Cc1ccc(Sc2c(C=O)c3ccccc3n2C)cc1	active
O=c1cc(CSc2nnc(-c3cccs3)n2Cc2ccccc2)nc2sc3ccccc3n12	active
CC(=O)c1cn(CCOc2ccccc2C)c2ccccc12	active
O=C(Nc1nc(-c2cc(F)ccc2F)cs1)c1ccccn1	active
O=C(NC1CCCCC1)c1sc(=S)n2c1[nH]c(=O)c1ccccc12	active
CCn1nc(C)c(NC(=O)/C=C/c2ccc(OC)c(COc3ccc(Br)cc3)c2)c1C	active
CC1=C(C(=O)OCc2ccc3c(c2)OCO3)C(c2ccc(Cl)cc2)NC(=O)N1 (configuration not stated)	active
Cc1ccc(Cl)cc1N1CCN(C(=O)c2cc3c(=O)[nH]c4ccccc4c3n2C)CC1	active
C=CCn1nc([N+](=O)[O-])nc1Sc1cccc2cccnc12	active
COc1ccc(-c2cnc(N)nc2-c2ccc(OC)cc2O)cc1	active

SMILES	outcome
COc1ccc(C(=O)Nc2nc3ccccc3s2)c(OC)c1	active
O=C(NC1CCCCC1)C(c1cccnc1)N(C(=O)CCl)c1ccc(F)cc1 (configuration not stated)	active
Cc1ccccc1-c1nc(CSc2nc3c(c(=O)[nH]2)CCC3)c(C)o1	active
Cc1cc(Nc2cccc([N+](=O)[O-])c2)n2c(nc3ccccc32)c1C#N	active
N#C/C(=C(/O)Cc1cccc2ccccc12)c1nc2ccccc2s1	active
C/C(=N\Nc1nc2ccccc2[nH]1)c1ccccn1	active
CC(=O)n1c(Cl)c(NC(=O)CCl)c2ccccc21	active
O=C(NNC(=O)c1ccccc1OCc1ccccc1)c1ccccc1O	active
Cc1csc2ncnc(N3CCN(C(=O)Nc4ccc(OC(F)(F)F)cc4)CC3)c12	active
CC1Cc2ccccc2N1S(=O)(=O)c1cccc(C(=O)N2CCN(c3ncccn3)CC2)c1 (configuration not stated)	active
Cc1ccc2[nH]c3c(N4CCN(Cc5ccccc5)CC4)ncnc3c2c1	active
COc1cc(C)c(Br)cc1S(=O)(=O)NCc1ccncc1	active
O=C(CCl)N(Cc1ccccc1)c1ccccc1	active
COc1ccc(OC)c(CCNC(=O)C(C)n2nc(C)c3c(C)n(-c4ccc(C)cc4)nc3c2=O)c1 (configuration not stated)	active
Cc1ccc(N(Cc2cc(=O)[nH]c3ccccc23)C(=O)CCl)cc1	active
Cc1cc(-c2ccc(C)c(S(=O)(=O)N3CCN(c4ccc(F)cc4)CC3)c2)on1	active
Cc1cccc(NC(=S)N/N=C/c2ccc([N+](=O)[O-])s2)c1	active
O=C(Oc1cc2oc(=O)cc(-c3ccccc3)c2cc1Cl)C1CCCCC1	active
CC(=O)c1c(O)c(C)c(O)c2c1OC1=CC(=O)C(C(C)=O)C(=O)[C@@]12C (some centres not stated)	active
